Compound activity deposited in PubChem by several laboratories.
Compounds with a hit are over-represented: about 4.8% of the library has one in this group of screens.
TIM10 inh = growth inhibitors of TIM10 yeast strain; S. cerevisiae TIM10 strain growth, BacTiter-Glo luminescence, 24 h; inhibition, % at 10 µM; 330,000 tested, 1.4% active; AID 463195;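 active = inhibition of 40% or more at the single tested concentration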;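 also: wild-type TIM10 isogenic control strain grown at permissive 25 °C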
SKKanGAS inh = blocks kanamycin growth of S. pyogenes SKKanGAS strain; BacTiter-Glo, 6 h; inhibition, % at 7.5 µM; 300,000 tested, 1.3% active; AID 1662;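 active = mean replicate score, as percent of positive control median, at least 50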;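 also: strain carries kanamycin resistance gene driven by streptokinase promoter and grows in 40 µg/ml kanamycin; loss of luminescence reflects streptokinase promoter inhibition or plain growth inhibition; 0% = median of DMSO wells and 100% = positive control at its reference dose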
NALP1 inh = blocks the NALP1 inflammasome reconstituted in yeast; 280,000 tested, 0.61% active; S. cerevisiae NALP1/ASC/caspase-1 growth, X-gal OD620, 72 h; inhibition, % at 10 µM; in the data active = inhibition mostly above about 24%, no sharp cut-off; inactive = mostly below about 32%
tim10-1 inh = growth inhibitors of tim10-1 mutant yeast | 330,000 tested, 2.2% active | S. cerevisiae tim10-1 ts strain growth, BacTiter-Glo, 24 h | inhibition, % at 20 µM;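 active = inhibition of at least 40%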;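 also: mutant grown at 25 °C; 0% = DMSO wells with yeast and 100% = wells holding no yeast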
tim23-1 inh = growth inhibitors of tim23-1 mutant yeast. inhibition, % at 20 µM. S. cerevisiae tim23-1 growth, BacTiter-Glo luminescence, 24 h. AID 463212. 330,000 tested, 1.3% active;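 active = growth inhibition of the mutant yeast at or above 50%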;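 also: temperature-sensitive mutant grown at 25 °C; plate controls were DMSO-treated mutant yeast for no effect and medium wells lacking yeast for full effect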
PfHsp90 yeast 2 = growth inhibition of yeast expressing Plasmodium Hsp90. 310,000 tested, 0.32% active. S. cerevisiae expressing PfHsp90, BacTiter-Glo ATP, 48 h; yeast lacking PDR1 and PDR3 efflux regulators. AID 504621. inhibition, % at 9.4 µM;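 active = every replicate shows inhibition above about 80%, whatever the replicate mean, limit read from the data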;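 also: 0% = DMSO neutral controls and 100% = 20 µM radicicol positive controls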
tim10-1 conf = tim10-1 yeast growth inhibition, confirmed | shares compounds with tim10-1 inh | S. cerevisiae tim10-1 ts strain growth, BacTiter-Glo, 24 h | inhibition, % at 20 µM | 7,400 tested, 56% active | AID 463213;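 active = inhibition of yeast growth at or above a set limit in either of two repeat tests at 20 µM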;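 also: tim10-1 mutant grown at permissive 25 °C to find synthetic lethal compounds; 0% = DMSO yeast wells and 100% = medium wells without yeast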
TIM10 conf = TIM10 yeast growth inhibition, confirmed | shares compounds with TIM10 inh | S. cerevisiae tim10 strain growth, BacTiter-Glo luminescence, 24 h | inhibition, % at 10 µM | 4,600 tested, 63% active | AID 463215;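 active = inhibition of yeast growth at or above a set limit in either of two replicates at 10 µM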;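 also: this counterscreen used the strain with wild-type TIM10; 0% = yeast with DMSO and 100% = medium wells lacking yeast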
tim23-1 confirm = tim23-1 yeast growth inhibition, confirmed; shares compounds with tim23-1 inh; inhibition, % at 20 µM; AID 463218; 4,400 tested, 83% active; S. cerevisiae tim23-1 growth, BacTiter-Glo luminescence, 24 h;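 active = inhibition above about 39% in either of two replicate wells at 20 µM, limit read from the data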;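 also: temperature-sensitive tim23-1 mutant grown at 25 °C; 0% = DMSO wells with yeast and 100% = medium wells without yeast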
An asterisk follows results filed as active.

What do the screens show for `CC1(C)COC(/C=C/c2cccc([N+](=O)[O-])c2)=N1`?
TIM10 inh: 47*; SKKanGAS inh: 7; NALP1 inh: 11; tim10-1 inh: 60*; tim23-1 inh: 59*; PfHsp90 yeast 2: 1; tim10-1 conf: 43*; TIM10 conf: 46*; tim23-1 confirm: 40*

What do the screens show for `Cc1cccc(NC(=O)/C(C#N)=C/c2ccccc2Cl)n1`?
TIM10 inh: 42*; SKKanGAS inh: 1; NALP1 inh: 21; tim10-1 inh: 52*; tim23-1 inh: 71*; PfHsp90 yeast 2: 23; tim10-1 conf: 25; TIM10 conf: 32*; tim23-1 confirm: 62*

What do the screens show for `O=C(Nc1nnc(SCC(=O)N2CCCC2)s1)C1CC(=O)N(c2ccc(F)cc2)C1` (stereo not given)?
TIM10 inh: -4; SKKanGAS inh: 5; NALP1 inh: 2; tim10-1 inh: 1; tim23-1 inh: -8; PfHsp90 yeast 2: -16

How did O=[N+]([O-])c1ccc(N=Nc2ncc[nH]2)cc1 do in these assays?
TIM10 inh: 44*; SKKanGAS inh: 3; NALP1 inh: 4; tim10-1 inh: 45*; tim23-1 inh: 52*; PfHsp90 yeast 2: -5; tim10-1 conf: 31; TIM10 conf: 33*; tim23-1 confirm: -24

What do the screens show for `COc1ccc(-c2nc(-c3ccccc3)c(-c3cccs3)[nH]2)cc1OC`?
TIM10 inh: 34; SKKanGAS inh: -15; NALP1 inh: 14; tim10-1 inh: 41*; tim23-1 inh: 55*; PfHsp90 yeast 2: -8; tim10-1 conf: 34*; tim23-1 confirm: 63*

Results for COc1ccc(OCc2cc(/C=N\NC(=O)c3ccccc3)ccc2OC)cc1 ?
TIM10 inh: 34; SKKanGAS inh: 8; NALP1 inh: -3; tim10-1 inh: 49*; tim23-1 inh: 52*; PfHsp90 yeast 2: -5; tim10-1 conf: 31; tim23-1 confirm: 45*

What do the screens show for `OCn1c2ccccc2c2ccccc21`?
TIM10 inh: 2; SKKanGAS inh: -3; NALP1 inh: 13; tim10-1 inh: -11; tim23-1 inh: 18; PfHsp90 yeast 2: 0

Results for CC(=O)C(c1ccccc1)C(c1ccccc1)C(C)[N+](=O)[O-] (stereo not given) ?
TIM10 inh: -5; SKKanGAS inh: 4; NALP1 inh: -14; tim10-1 inh: -11; tim23-1 inh: -18; PfHsp90 yeast 2: -4

What do the screens show for `O=C1NC(=S)S/C1=C/c1ccc(N2CCOCC2)o1`?
TIM10 inh: 7; SKKanGAS inh: 26; NALP1 inh: -12; tim10-1 inh: -1; tim23-1 inh: -1; PfHsp90 yeast 2: 7

What do the screens show for `CCCCn1nnc(NC(=O)c2ccc(-c3cccc(Cl)c3)o2)n1`?
TIM10 inh: 45*; SKKanGAS inh: -3; NALP1 inh: 16; tim10-1 inh: 50*; tim23-1 inh: 72*; PfHsp90 yeast 2: -31; tim10-1 conf: 51*; TIM10 conf: 47*; tim23-1 confirm: 74*

How did Cc1ccc(C)c(NC(=S)N/N=C2/CCCCc3ccccc32)c1 do in these assays?
TIM10 inh: 45*; SKKanGAS inh: 55*; NALP1 inh: 33; tim10-1 inh: 54*; tim23-1 inh: 57*; PfHsp90 yeast 2: -35; tim10-1 conf: 35*; TIM10 conf: -1; tim23-1 confirm: 44*

Results for CC1=NN(c2ccccc2)C(=O)/C1=C\c1ccc(Br)s1 ?
TIM10 inh: 39; SKKanGAS inh: -20; NALP1 inh: 15; tim10-1 inh: 42*; tim23-1 inh: 57*; PfHsp90 yeast 2: 20; tim10-1 conf: 39*; tim23-1 confirm: 67*

Results for CN(C(=O)CC1C(=O)NCCN1Cc1ccc(F)cc1)C1CCOCC1 (stereo not given) ?
TIM10 inh: -19; SKKanGAS inh: 1; NALP1 inh: -5; tim10-1 inh: 11; tim23-1 inh: -4; PfHsp90 yeast 2: 38

How did O=C(C1=C[C@@H](c2ccccc2)C[C@@H](OCCCCO)O1)N1CCOCC1 do in these assays?
TIM10 inh: 2; SKKanGAS inh: 0; NALP1 inh: 2; tim10-1 inh: 1; tim23-1 inh: 6; PfHsp90 yeast 2: 15

What do the screens show for `O=Cc1coc2ccc3ccccc3c2c1=O`?
TIM10 inh: 28; SKKanGAS inh: -7; NALP1 inh: 23; tim10-1 inh: 50*; tim23-1 inh: 76*; PfHsp90 yeast 2: 3; tim10-1 conf: 28; tim23-1 confirm: 74*

What do the screens show for `O=C(N/N=C/c1cccc(Br)c1)c1ccc(Cn2cc(Br)cn2)o1`?
TIM10 inh: 68*; SKKanGAS inh: 8; NALP1 inh: 35; tim10-1 inh: 49*; tim23-1 inh: 76*; PfHsp90 yeast 2: -6; tim10-1 conf: 60*; TIM10 conf: 81*; tim23-1 confirm: 83*

What do the screens show for `CCCOc1ccc2c(c1)C(=NN=C(N)N)c1cc(OCCC)ccc1-2`?
TIM10 inh: 32; SKKanGAS inh: 12; NALP1 inh: 12; tim10-1 inh: 76*; tim23-1 inh: 62*; PfHsp90 yeast 2: 0; tim10-1 conf: 38*; tim23-1 confirm: 33

Results for Cc1ccc(Nc2nc(Cl)nc(N(C)C#N)n2)cc1 ?
TIM10 inh: 6; SKKanGAS inh: 9; NALP1 inh: 11; tim10-1 inh: 50*; tim23-1 inh: 59*; PfHsp90 yeast 2: 17; tim10-1 conf: 47*; tim23-1 confirm: 19

Results for COc1nccc(C(F)(F)F)c1C(=O)NC(=O)Nc1ccccc1 ?
TIM10 inh: 11; SKKanGAS inh: 11; NALP1 inh: 5; tim10-1 inh: 13; tim23-1 inh: 13; PfHsp90 yeast 2: 17

How did COc1cccc(/C=N/NC(=O)c2c(-c3ccccc3)noc2C)c1O do in these assays?
TIM10 inh: 24; SKKanGAS inh: 19; NALP1 inh: -5; tim10-1 inh: 25; tim23-1 inh: 32

How did COc1cc(NC(=O)c2oc3ccccc3c2C)ccc1NC(=O)c1ccco1 do in these assays?
TIM10 inh: 21; SKKanGAS inh: 32; NALP1 inh: 13; tim10-1 inh: -18; tim23-1 inh: 9; PfHsp90 yeast 2: 16

What do the screens show for `COc1cc(/C=C2\COC/C(=C\c3ccc(O)c(OC)c3)C2=O)ccc1O`?
TIM10 inh: 67*; SKKanGAS inh: 16; NALP1 inh: -8; tim10-1 inh: 71*; tim23-1 inh: 69*; PfHsp90 yeast 2: -4; tim10-1 conf: 68*; TIM10 conf: 61*; tim23-1 confirm: 82*

How did Oc1ccc(Br)cc1-c1cc(-c2ccco2)[nH]n1 do in these assays?
TIM10 inh: 43*; SKKanGAS inh: 10; NALP1 inh: 8; tim10-1 inh: 48*; tim23-1 inh: 68*; PfHsp90 yeast 2: -15; tim10-1 conf: 32*; TIM10 conf: 34*; tim23-1 confirm: 52*
